Only a selection was taken, and hits are over-represented in it overall.
IDE exosite inh = exo-site inhibitors of human insulin-degrading enzyme | P14735 | purified IDE, FL-6b probe fluorescence polarization; hits give low values | z-score at 20 µM | 17,000 tested, 6.3% active | AID 1259349;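 active means z-score of -3 or lower, meaning strong loss of probe binding signal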;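 further: His-tagged human IDE residues 42-1019 made in E. coli with 30 nM FL-6b probe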
Target sequence (P14735 42-1019 limits assumed): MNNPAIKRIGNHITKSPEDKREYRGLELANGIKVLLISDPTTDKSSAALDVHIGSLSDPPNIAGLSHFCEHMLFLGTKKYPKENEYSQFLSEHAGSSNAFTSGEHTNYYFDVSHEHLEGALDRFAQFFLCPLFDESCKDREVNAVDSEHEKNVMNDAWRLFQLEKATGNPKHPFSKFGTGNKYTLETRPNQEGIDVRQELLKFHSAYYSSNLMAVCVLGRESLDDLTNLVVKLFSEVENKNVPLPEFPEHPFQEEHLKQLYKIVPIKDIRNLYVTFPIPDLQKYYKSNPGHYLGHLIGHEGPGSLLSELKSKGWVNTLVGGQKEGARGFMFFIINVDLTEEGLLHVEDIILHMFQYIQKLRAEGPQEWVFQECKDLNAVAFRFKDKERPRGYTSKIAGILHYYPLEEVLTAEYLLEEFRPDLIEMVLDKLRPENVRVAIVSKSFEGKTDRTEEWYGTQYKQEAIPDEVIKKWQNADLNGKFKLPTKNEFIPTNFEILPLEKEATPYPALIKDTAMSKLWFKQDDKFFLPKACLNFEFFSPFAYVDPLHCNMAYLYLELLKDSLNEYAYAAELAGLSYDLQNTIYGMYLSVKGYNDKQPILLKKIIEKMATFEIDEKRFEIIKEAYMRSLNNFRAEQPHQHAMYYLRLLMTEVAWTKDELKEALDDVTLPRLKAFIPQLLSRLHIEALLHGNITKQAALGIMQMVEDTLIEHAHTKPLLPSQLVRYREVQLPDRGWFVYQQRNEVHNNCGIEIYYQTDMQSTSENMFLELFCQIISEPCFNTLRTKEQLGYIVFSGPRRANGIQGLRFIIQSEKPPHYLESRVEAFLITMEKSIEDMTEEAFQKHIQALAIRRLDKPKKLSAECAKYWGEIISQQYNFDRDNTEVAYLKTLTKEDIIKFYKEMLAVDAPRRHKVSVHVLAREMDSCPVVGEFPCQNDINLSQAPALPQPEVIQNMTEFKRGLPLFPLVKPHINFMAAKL
Hits are given with their value; n = inactive; ! = not confirmed by another sample.

SMILES | IDE exosite inh
N#Cc1cccc(-c2ccc([C@H]3[C@H]4CN(C(=O)Nc5ccccc5)CCCCN4[C@H]3CO)cc2)c1 | n
C[C@H](CO)N1C[C@H](C)[C@H](CN(C)Cc2ccc(-c3ccccc3)cc2)Oc2ccc(N(C)C)cc2CC1=O | n
N#C[C@H]1[C@@H](c2ccc(C3=CCCCC3)cc2)[C@H](CO)N1C(=O)c1cccc(F)c1 | n
COc1ccccc1-c1ccc([C@H]2[C@@H](C#N)N(C(=O)C3CCC3)[C@@H]2CO)cc1 | -4.8
CS(=O)(=O)N1[C@H](C#N)[C@@H](c2ccccc2-c2ccccc2F)[C@H]1CO | n
C/C=C/c1ccc([C@H]2[C@@H](CO)N(Cc3ccccn3)[C@@H]2CNC(=O)CC)cc1 | n
COc1ccc(CN2[C@@H](CO)[C@@H]3c4ccccc4NC[C@@H]32)cc1 | n
CS(=O)(=O)N1CC(=O)N2[C@@H](CO)[C@H](c3ccc(C#CCc4ccccc4)cc3)[C@@H]2C1 | n
COc1ccccc1C#Cc1ccc([C@H]2[C@H]3CN(C(=O)C4CCC4)CCCCN3[C@H]2CO)cc1 | -18
N#C[C@@H]1[C@@H](c2ccc(-c3ccccc3)cc2)[C@H](CO)N1C(=O)Cc1ccccc1 | n
COc1ccc(-c2ccc([C@H]3[C@H](CO)N4C(=O)CN(C(=O)NC(C)C)C[C@@H]34)cc2)cc1 | -3.83
O=C(CN1CCOCC1)N1CCCCN2[C@H](CO)[C@H](c3ccc(-c4ccccc4F)cc3)[C@H]2C1 | n
Cc1noc(C)c1NC(=O)Nc1ccc2c(c1)C(=O)N([C@@H](C)CO)C[C@H](C)[C@@H](CN(C)Cc1ccc3c(c1)OCO3)OCCCC[C@H](C)O2 | n
O=C(c1ccc(F)cc1)N1CCCCN2[C@H](CO)[C@@H](c3ccc(/C=C/c4ccccc4)cc3)[C@@H]2C1 | n
C/C=C/c1ccc([C@H]2[C@@H](CO)N(S(=O)(=O)c3cccc(F)c3)[C@H]2C#N)cc1 | n
CCC(=O)N1CCCCN2[C@H](CO)[C@@H](c3ccc(/C=C/c4ccccc4)cc3)[C@H]2C1 | n
CCC(=O)N1CCCCN2[C@@H](CO)[C@@H](c3ccc(C#CCOC)cc3)[C@@H]2C1 | n
Cc1ccccc1-c1ccc(C2[C@H]3CNC[C@@H]2N3S(=O)(=O)c2cccc(F)c2)cc1 (stereo not given in full) | -3.39!
COc1ccccc1C#Cc1ccc([C@H]2[C@H](C#N)N(C(=O)C3CCC3)[C@H]2CO)cc1 | -8.1
Cc1ccccc1-c1ccc(C2[C@H]3CNC[C@@H]2N3S(=O)(=O)c2ccc(F)cc2)cc1 (stereo not given in full) | n
CN(C)CC#Cc1ccc([C@@H]2[C@@H](CO)N3C(=O)CN(C(=O)CN(C)C)C[C@H]23)cc1 | n
C[C@H](CO)N1C[C@H](C)[C@@H](CN(C)C(=O)NC2CCCCC2)OCCCC[C@H](C)Oc2ccc(N(C)C)cc2C1=O | n
CCS(=O)(=O)N1CC(=O)N2[C@@H](CO)[C@H](c3ccc(C#CC4CC4)cc3)[C@@H]2C1 | n
N#C[C@@H]1[C@@H](c2ccc(-c3ccncc3)cc2)[C@@H](CO)N1C(=O)Cc1ccccc1 | n
CO[C@H]1CN(C)C(=O)c2cc(NC(=O)c3ccc(Oc4ccccc4)cc3)ccc2OC[C@H](C)NC[C@H]1C | -14!
SMILES | IDE exosite inh
COc1cccc(S(=O)(=O)Nc2ccc3c(c2)C(=O)N(C)[C@H]2CC[C@@H](CC(=O)NCC4CCCCC4)O[C@@H]2CO3)c1 | -3.23
O=C(C1CCOCC1)N1[C@@H](CO)[C@@H](c2ccccc2)C12CN(CCC(F)(F)F)C2 | n
O=C(Nc1ccccc1F)N1CCCCN2[C@@H](CO)[C@@H](c3ccc(C#Cc4ccccc4)cc3)[C@@H]2C1 | n
C[C@H](CO)N1C[C@H](C)[C@H](CN(C)Cc2ccncc2)OCCCC[C@H](C)Oc2ccc(NS(=O)(=O)c3ccc(Cl)cc3)cc2C1=O | n
COc1cccc(C#Cc2ccc([C@H]3[C@@H](C#N)N(C(=O)C4CCC4)[C@@H]3CO)cc2)c1 | n
O=C(c1ccncc1)N1CC(=O)N2[C@H](CO)[C@@H](c3ccc(-c4ccccc4F)cc3)[C@H]2C1 | n
N#C[C@H]1[C@H](c2ccc(-c3ccccc3)cc2)[C@H](CO)N1C(=O)Cc1ccccc1 | n
COCC(=O)N1CC(=O)N2[C@@H](CO)[C@H](c3ccc(-c4ccccc4F)cc3)[C@@H]2C1 | n
CCS(=O)(=O)Nc1ccc2c(c1)C(=O)N(C)[C@@H]1CC[C@@H](CC(=O)N[C@H]3CCN(Cc4ccccc4)C3)O[C@H]1CO2 | n
COc1ccccc1-c1ccc([C@H]2[C@H](CO)N3CCCCN(C(=O)CN4CCOCC4)C[C@@H]23)cc1 | -3.2
CCCC#Cc1ccc([C@H]2[C@@H](C#N)N(C(=O)C3CCC3)[C@@H]2CO)cc1 | n
CN1C(=O)c2cc(NC(=O)Nc3ccccc3Cl)ccc2OC[C@@H]2O[C@@H](CC(=O)O)CC[C@@H]21 | n
CS(=O)(=O)N1CC(=O)N2[C@H](CO)[C@@H](c3ccc(C#Cc4ccccc4)cc3)[C@@H]2C1 | n
Cc1cccc(-c2ccc([C@@H]3[C@@H](CO)N4C(=O)CN(C(=O)c5ccccc5)C[C@H]34)cc2)c1 | n
O=C(C[C@@H]1C=C[C@@H](NS(=O)(=O)c2ccc(F)cc2)[C@H](CO)O1)N1CCc2ccccc2C1 | n
C/C=C/c1ccc([C@H]2[C@@H](CO)N(C(=O)Cc3ccccn3)[C@H]2C#N)cc1 | n
CN1C(=O)c2cc(NC(=O)c3cccc(Cl)c3)ccc2OC[C@@H]2O[C@H](CC(=O)NC3CCCCC3)CC[C@H]21 | n
O=C(c1ccc(F)cc1)N1C[C@@H]2N[C@H](C1)C2c1ccc(/C=C/c2ccccc2)cc1 (stereo not given in full) | -4.6!
CS(=O)(=O)N1[C@H](C#N)[C@@H](c2ccccc2)[C@@H]1CO | n
COCC(=O)N1C[C@H]2[C@@H](c3ccccc31)[C@H](CO)N2Cc1cc(F)ccc1F | n
Cc1ccc(CN2CC(=O)N3[C@H](C2)[C@@H](c2ccc(-c4ccccc4F)cc2)[C@@H]3CO)cc1 | n
O=C(Nc1ccccc1)N1CCCCN2[C@H](CO)[C@H](c3ccc(C#Cc4ccccc4)cc3)[C@@H]2C1 | -3.43
COCC#Cc1ccc([C@@H]2[C@H]3CN(S(=O)(=O)c4ccccc4C)CCCCN3[C@H]2CO)cc1 | n
CCS(=O)(=O)N1CC(=O)N2[C@H](CO)[C@H](c3ccc(-c4ccccc4)cc3)[C@@H]2C1 | n
CN(C)C(=O)c1cccc(-c2ccc([C@@H]3[C@H](C#N)N(C(=O)C4CC4)[C@H]3CO)cc2)c1 | n
SMILES | IDE exosite inh
O=C(CN1CCOCC1)N1CCCCN2[C@H](CO)[C@@H](c3ccc(C#Cc4ccccc4)cc3)[C@H]2C1 | -3.3
C/C=C/c1ccc2c(c1)O[C@@H](CN(C)C(=O)Nc1ccc(OC)cc1)[C@H](C)CN([C@H](C)CO)S2(=O)=O | n
CCC(=O)N1CCCCN2[C@H](CO)[C@H](c3ccc(C#CCOC)cc3)[C@@H]2C1 | n
O=C(Cc1ccccn1)N1CC(=O)N2[C@@H](CO)[C@H](c3ccc(-c4ccccc4)cc3)[C@@H]2C1 | n
O=C(Nc1ccccc1F)N1CCCCN2[C@H](CO)[C@@H](c3ccc(C#Cc4ccccc4)cc3)[C@@H]2C1 | n
CN(C)CC#Cc1ccc([C@H]2[C@@H](CO)N3CCCCN(C(=O)Nc4ccccc4F)C[C@H]23)cc1 | n
N#C[C@H]1[C@H](c2ccccc2)[C@@H](CO)N1S(=O)(=O)Cc1ccccc1 | n
Cc1ccccc1-c1ccc([C@@H]2[C@@H](CO)N3C(=O)CN(C(=O)Cc4ccccn4)C[C@@H]23)cc1 | -20
N#C[C@@H]1[C@H](c2ccccc2-c2ccccc2F)[C@@H](CO)N1C(=O)C1CC1 | n

High-throughput results (PubChem BioAssay)
